KB-V1 MDR tox: kills drug-selected multidrug resistant KB-V1 cells; 400,000 tested, 3.4% active; Potency, µM (highest dose often 46.1 µM), hits mostly cytotoxic; AID 1347076; KB-V1 MDR cells viability, CellTiter-Glo, 72 h; further: nearly all actives have a fitted effect of over 60% in size
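Following 72 h at 37 degrees C with compound, KB-V1 cell viability was read by CellTiter-Glo luminescence, medium being phenol-red-free DMEM plus 10% FBS; concentration-response parameters came from normalized, curve-fitted qHTS data.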
TDP1 cell CPT: growth inhibition of DT40 Tdp1-/-;hTDP1 cells with camptothecin (screen for TDP1 inhibitors); chicken DT40 Tdp1-/-;hTDP1 cells + 20 nM CPT, ATP luminescence, 48 h; Potency, µM (titrated, usually from 46.2 µM), for the others: at the highest dose activity change, negative = growth inhibition, most hits filed as inhibitors; 420,000 tested, 12% active; further: nearly all actives have a fitted effect of over 55% in size
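Chicken DT40 Tdp1-/- cells complemented with human TDP1, 400 cells/well, exposed to compounds plus 20 nM camptothecin for at least 48 h at 37 C; viability read as ATP content by CellTiter-Glo luminescence.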
TDP1 cell noCPT: qHTS for Inhibitors of human tyrosyl-DNA phosphodiesterase 1 (TDP1): qHTS in cells in absence of CPT | DT40 Tdp1-/- hTDP1 cells, no CPT, ATP luminescence, 48 h | Potency, µM (highest dose often 46.2 µM), for the others: top-dose activity change, negative = growth inhibition, most hits filed as inhibitors | 420,000 tested, 15% active | AID 686978, 2013; further: nearly all actives have a fitted effect of over 55% in size
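Growth kinetics read by CellTiter-Glo luminescence after ≥48 hr at 37 °C. Cells: DT40 Tdp1-/- stably carrying human TDP1, 400 per well, compound exposure in the absence of CPT (DMSO vehicle).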
KB-3-1 cytotox: KB-3-1 parental cell cytotoxicity | 400,000 tested, 1.4% active | KB-3-1 viability, CellTiter-Glo ATP luminescence, 72 h | AID 1347075 | Potency, µM (top dose mostly 46.1 µM), most hits filed as cytotoxic; further: nearly all actives have a fitted effect of over 60% in size
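KB-3-1 parental drug-naive adenocarcinoma cells in DMEM/10% FBS, incubated 72 h at 37 C with pin-transferred compounds across a concentration series. Viability by CellTiter-Glo luminescence; concentration-response curves fitted after normalization.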
HT1080 IDH1KD tx: kills HT-1080 cells with IDH1 knockdown | Potency, µM (highest dose often 46.1 µM), inactives show at the highest dose activity, negative = toxicity, usual class: cytotoxic | HT-1080 IDH1 knockdown viability, ATP luminescence, 48 h | 360,000 tested, 2% active;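 further: 0% = DMSO wells and -100% = cell-free medium wells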
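After a 2 h attachment period, IDH1KD HT-1080 cells took pin-transferred compound for 48 h at 37 °C; ATP-based luminescence after 10 min room-temperature reagent incubation reported viability.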
HT1080NT lethal: kills 2HG-producing HT-1080-NT fibrosarcoma cells; AID 686970; 360,000 tested, 1.6% active; Potency, µM (top dose mostly 46.1 µM), for the others: top-dose activity, negative = less viability, usual class: cytotoxic; HT-1080-NT fibrosarcoma viability, CellTiter-Glo ATP luminescence, 48 h;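 further: NT is the 2HG producing partner of a matched IDH1 knockdown line; 0% = DMSO-treated cells and -100% = media-only wells without cells; nearly all actives have a fitted effect of over 55% in size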
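Read-out is CellTiter-Glo luminescence after 10 minutes at room temperature, following 48 hours' compound treatment of HT-1080-NT cells (750 cells/well, RPMI, 5% FBS, 37 degrees C).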
* marks the source's active call; other numbers are inactive results; [ ] = dose if it differs, or a comment. Compounds with a hit are over-represented: about 19% of the library has one in this group of screens. The call rests on the fitted dose curve; in most records, active means well fitted curve in the direction sought with a large enough effect; inconclusive means small, poorly fitted or top-dose-only effect, or another doubt; inactive means no such curve, though single readings can be large; an effect the other way counts as inactive or inconclusive. Unless noted, on the % scale 0 is the no-effect control and ±100 the full control effect; potency means the concentration at half of the fitted maximal effect.

Screening CC1(C)Cc2cccc(OCC(=O)NCc3ccc(F)cc3)c2O1 returned KB-V1 MDR tox 15µM*, TDP1 cell CPT inconclusive, TDP1 cell noCPT inconclusive, KB-3-1 cytotox inactive, HT1080 IDH1KD tx -4% and HT1080NT lethal -3%.
For COc1cccc(Cn2cccc(NC(=O)Nc3ccc(C#N)cc3)c2=O)c1 the results were KB-V1 MDR tox inconclusive, TDP1 cell CPT 18µM*, TDP1 cell noCPT 8.2µM*, KB-3-1 cytotox inactive, HT1080 IDH1KD tx -11% and HT1080NT lethal -25%.
`O=C(CSc1nc2ncccc2o1)Nc1cccc(C(F)(F)F)c1` gave KB-V1 MDR tox inactive, TDP1 cell CPT -22%, TDP1 cell noCPT -20% and KB-3-1 cytotox inactive.
Screening CCc1nc2ccc(C(=O)Nc3ccc(C(N)=O)cc3)cn2c1N(C)CCC(C)C returned KB-V1 MDR tox inactive, TDP1 cell CPT 18µM*, TDP1 cell noCPT 23µM*, KB-3-1 cytotox inactive, HT1080 IDH1KD tx -23% and HT1080NT lethal inconclusive.
Screening O=C(Cn1ncc2c([nH]c3ccccc32)c1=O)N1CCOCC1 returned KB-V1 MDR tox inactive, TDP1 cell CPT 12%, TDP1 cell noCPT 6%, KB-3-1 cytotox inactive, HT1080 IDH1KD tx 0% and HT1080NT lethal -2%.
Screening CC(=O)c1ccccc1-c1ccc2c(c1)CC(CNC(=O)Cc1c[nH]c3ccccc13)O2 (stereo unspecified) returned TDP1 cell CPT 13%[9.04 µM] and TDP1 cell noCPT -10%.
For CCOC(=O)[C@]12CCCC=C1N(Cc1cccc3ccccc13)C(=O)[C@H](CC(=O)NCc1cccc(C(F)(F)F)c1)C2 the results were KB-V1 MDR tox inactive, TDP1 cell CPT inconclusive, TDP1 cell noCPT inconclusive, KB-3-1 cytotox inactive, HT1080 IDH1KD tx -23% and HT1080NT lethal inconclusive.
Screening CCN1C(=O)/C(=C/c2ccc(OCc3ccc(C(=O)O)cc3)c(Cl)c2)NC1=S returned KB-V1 MDR tox inactive, TDP1 cell CPT -5%, TDP1 cell noCPT -3%, KB-3-1 cytotox inactive, HT1080 IDH1KD tx -16% and HT1080NT lethal -13%.
Cc1nc([N+](=O)[O-])cn1CC(=O)c1ccc(Cl)cc1 was read as KB-V1 MDR tox inactive, TDP1 cell CPT -18%, TDP1 cell noCPT 23%, KB-3-1 cytotox inactive, HT1080 IDH1KD tx 9% and HT1080NT lethal 6%.
Screening CCn1c(=O)c2c(nc(SCc3ccccn3)n2C)n(C)c1=O returned KB-V1 MDR tox 15µM*, TDP1 cell CPT -29%, TDP1 cell noCPT -19%, KB-3-1 cytotox inconclusive, HT1080 IDH1KD tx 5% and HT1080NT lethal -14%.
Screening CN(Cc1ccc(F)cc1)C(=O)c1cccc(S(=O)(=O)NCc2ccccc2)c1 returned KB-V1 MDR tox inactive, TDP1 cell CPT inconclusive, TDP1 cell noCPT inconclusive, KB-3-1 cytotox inactive, HT1080 IDH1KD tx -2% and HT1080NT lethal -5%.
COc1ccc(NC(=O)C2(C)Cc3c(-c4ccc(NC(C)=O)cc4)ccnc3O2)cn1 (stereo unspecified) was read as KB-V1 MDR tox inactive, TDP1 cell CPT 21µM*, TDP1 cell noCPT inconclusive, KB-3-1 cytotox inconclusive, HT1080 IDH1KD tx inconclusive and HT1080NT lethal inconclusive.
COc1cc(NC(=O)c2cc(S(=O)(=O)N3CCCCC3)ccc2N2CCOCC2)cc(OC)c1OC was read as KB-V1 MDR tox inactive, TDP1 cell CPT 1%, TDP1 cell noCPT -1%, KB-3-1 cytotox inactive, HT1080 IDH1KD tx 9% and HT1080NT lethal 20%.
Screening c1ccc(CCc2nc(-c3ccccc3)no2)cc1 returned KB-V1 MDR tox inactive, TDP1 cell CPT -4%, TDP1 cell noCPT -10%, KB-3-1 cytotox inactive, HT1080 IDH1KD tx -3% and HT1080NT lethal -5%.
For CCOC(=O)N1C(=O)C2(CCCCC2)N(c2ccccc2Cl)C1=S the results were KB-V1 MDR tox inactive, TDP1 cell CPT -12%, TDP1 cell noCPT inconclusive, KB-3-1 cytotox inactive, HT1080 IDH1KD tx inconclusive and HT1080NT lethal inconclusive.
For CCCCN1C(=O)C(O)(CC(=O)c2ccc(C)cc2C)c2cc(Br)ccc21 (stereo unspecified) the results were KB-V1 MDR tox inactive, TDP1 cell CPT 16µM*, TDP1 cell noCPT 16µM* and KB-3-1 cytotox inactive.
`COC(=O)[C@@]12CCCCN1[C@H](c1ccc(-c3cccc(Cl)c3)c(OC)c1)[C@@H]1C(=O)N(C)C(=O)[C@@H]12` gave KB-V1 MDR tox inconclusive, TDP1 cell CPT inconclusive, TDP1 cell noCPT 21µM*, KB-3-1 cytotox inconclusive, HT1080 IDH1KD tx inconclusive and HT1080NT lethal inconclusive.
C[C@@H]1C=C(C(=O)NCc2nc3ccccc3[nH]2)O[C@H](OCCCCO)C1 was read as KB-V1 MDR tox inactive, TDP1 cell CPT 2%, TDP1 cell noCPT 5%, KB-3-1 cytotox inactive, HT1080 IDH1KD tx 10% and HT1080NT lethal 3%.
`Cc1nnc(NC(=O)CSc2nnc(CC(=O)Nc3ccccc3F)n2C)s1` gave KB-V1 MDR tox inactive, TDP1 cell CPT 3%, TDP1 cell noCPT 10%, KB-3-1 cytotox inactive, HT1080 IDH1KD tx 6% and HT1080NT lethal 3%.
CCOc1ccc(N=C2NN=C(c3cc(C)n(CC4CCCO4)c3C)CS2)cc1 (stereo unspecified) was read as KB-V1 MDR tox inconclusive, TDP1 cell CPT inconclusive, TDP1 cell noCPT 23µM*, KB-3-1 cytotox inactive, HT1080 IDH1KD tx -4% and HT1080NT lethal -4%.
CC1CCCCN1C(=O)CN1C(=O)CSc2ccc(S(=O)(=O)N3CCOCC3)cc21 (stereo unspecified) was read as KB-V1 MDR tox inactive, TDP1 cell CPT -20%, TDP1 cell noCPT 14%, KB-3-1 cytotox inactive, HT1080 IDH1KD tx 3% and HT1080NT lethal -1%.
For CCSc1ncc(Cl)c(C(=O)N2CCN(c3ccccc3OC)CC2)n1 the results were KB-V1 MDR tox 3.7µM*, TDP1 cell CPT 3.3µM*, TDP1 cell noCPT 4.1µM* and KB-3-1 cytotox 6.5µM*.
For CNc1cc(-n2nc(C)cc2-c2ccccc2)ncn1 the results were KB-V1 MDR tox inactive, TDP1 cell CPT -18%, TDP1 cell noCPT 1%, KB-3-1 cytotox inactive, HT1080 IDH1KD tx -5% and HT1080NT lethal -3%.
For CN(CC(=O)N1CCN(Cc2ccccc2)CC1)C(=O)Cc1ccc(Cl)c(Cl)c1 the results were KB-V1 MDR tox inactive, TDP1 cell CPT inconclusive, TDP1 cell noCPT 15µM*, KB-3-1 cytotox inactive, HT1080 IDH1KD tx 0% and HT1080NT lethal -13%.
O=C(CNC1CCCCCC1)c1cccs1 was read as KB-V1 MDR tox inconclusive, TDP1 cell CPT -3%, TDP1 cell noCPT -26%, KB-3-1 cytotox inactive, HT1080 IDH1KD tx -2% and HT1080NT lethal -2%.
`Cc1cc(C)cc(OCCCn2c(CCNC(=O)C3CCCCC3)nc3ccccc32)c1` gave TDP1 cell CPT 12µM* and TDP1 cell noCPT 15µM*.

Screening data from PubChem BioAssay.
